{"source": "the supplement of paper PMC10338343", "note": "± gives the standard deviation.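 Note: 1 nM active piRISC with 0.1 nM target library at 33 °C single turnover.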", "data": [{"test_system": "MILI (PIWIL2) piRISC loaded with piRNA #1 (26 nt)", "experiment": "pre-steady-state target cleavage rate (min^-1); guide: piRNA #1 5'p-UGAGGUAGUAGGUUGUAUAGUAUCCA; MIWI and MILI are mouse PIWI proteins and EfPiwi is from a freshwater sponge; tags in brackets are library labels; higher = faster piRNA-guided slicing of the target", "details": "auxiliary factor: 500 nM mouse GTSF1", "how_it_was_run": "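At 33 °C in HEPES–potassium acetate buffer, a transcribed, DNA-blocked target RNA library […] was exposed for 0–8 or 0–960 min to 1 nM active affinity-purified piRISC carrying a single synthetic guide, with or without 500 nM GTSF1 partner protein. Uncleaved targets were sequenced and normalised to depth and to weakly complementary targets. With three trials pooled and k3 capped at 0.0001 min^-1, a burst-and-steady-state fit produced the pre-steady-state cleavage rate.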", "values": [{"sequence": "GGAGACCUAUCUUUAGAACCUACUACCUCA", "pre-steady-state target cleavage rate": "0.0437 ± 0.0095"}, {"sequence": "GGAGAGGAUACUAUUGAACCUACUACCUCA", "pre-steady-state target cleavage rate": "0.124 ± 0.011"}, {"sequence": "GGAGACCUUACUAUACAAGCUUCUACCUCA", "pre-steady-state target cleavage rate": "0.036 ± 0.0065"}, {"sequence": "GGAGACCUAUGUAAACAACCUACUACCACA", "pre-steady-state target cleavage rate": "0.00967 ± 0.0036"}, {"sequence": "GGAGUCGAUACUAUACAUCCUACUACCUCA", "pre-steady-state target cleavage rate": "0.313 ± 0.017"}, {"sequence": "GGAGACCUAUGAUUACAACCUAUUACCUCA", "pre-steady-state target cleavage rate": "0.00348 ± 0.0024"}, {"sequence": "GGAGUGGAUACUUUACAACCUACUACGUCA", "pre-steady-state target cleavage rate": "0.0457 ± 0.0058"}, {"sequence": "GGAGACCAUACUAUACAUGGUACUACCUCA", "pre-steady-state target cleavage rate": "0.00626 ± 0.0026"}, {"sequence": "GGAGACCUAACUAUACAACCUACUCACCUCA", "pre-steady-state target cleavage rate": "0.147 ± 0.032"}, {"sequence": "GGAGACCUAUGUAUUCAAGCUACUACCUCA", "pre-steady-state target cleavage rate": "0.109 ± 0.011"}, {"sequence": "GGAGACCUAUGUAUACUACGUACUACCUCA", "pre-steady-state target cleavage rate": "0.00798 ± 0.0023"}, {"sequence": "GGAGACCUAUGAAUACAACCUACUACGCUCA", "pre-steady-state target cleavage rate": "0.0107 ± 0.0039"}, {"sequence": "GGAGACCUAUCAAUACAACCUACUACGUCA", "pre-steady-state target cleavage rate": "0.0134 ± 0.0044"}, {"sequence": "GGAGACCUAUGAUUGCAACCUACUACCUCA", "pre-steady-state target cleavage rate": "0.00532 ± 0.003"}, {"sequence": "GGAGACCUAACAAUAGAACCUACUACCUCA", "pre-steady-state target cleavage rate": "0.0656 ± 0.012"}, {"sequence": "GGAGACCUUACUAAACAACCUACUUCCUCA", "pre-steady-state target cleavage rate": "0.0656 ± 0.014"}]}]}
